Screening results (PubChem BioAssay)
IDE exosite inh – exo-site inhibitors of human insulin-degrading enzyme | z-score at 20 µM | purified IDE, FL-6b probe fluorescence polarization; active compounds read low | P14735 | 17,000 compounds, 6.3% hits;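 active = z-score of -3 or lower, meaning strong loss of probe binding signal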;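 also: His-tagged human IDE residues 42-1019 made in E. coli with 30 nM FL-6b probe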
Target sequence (P14735 42-1019 limits assumed): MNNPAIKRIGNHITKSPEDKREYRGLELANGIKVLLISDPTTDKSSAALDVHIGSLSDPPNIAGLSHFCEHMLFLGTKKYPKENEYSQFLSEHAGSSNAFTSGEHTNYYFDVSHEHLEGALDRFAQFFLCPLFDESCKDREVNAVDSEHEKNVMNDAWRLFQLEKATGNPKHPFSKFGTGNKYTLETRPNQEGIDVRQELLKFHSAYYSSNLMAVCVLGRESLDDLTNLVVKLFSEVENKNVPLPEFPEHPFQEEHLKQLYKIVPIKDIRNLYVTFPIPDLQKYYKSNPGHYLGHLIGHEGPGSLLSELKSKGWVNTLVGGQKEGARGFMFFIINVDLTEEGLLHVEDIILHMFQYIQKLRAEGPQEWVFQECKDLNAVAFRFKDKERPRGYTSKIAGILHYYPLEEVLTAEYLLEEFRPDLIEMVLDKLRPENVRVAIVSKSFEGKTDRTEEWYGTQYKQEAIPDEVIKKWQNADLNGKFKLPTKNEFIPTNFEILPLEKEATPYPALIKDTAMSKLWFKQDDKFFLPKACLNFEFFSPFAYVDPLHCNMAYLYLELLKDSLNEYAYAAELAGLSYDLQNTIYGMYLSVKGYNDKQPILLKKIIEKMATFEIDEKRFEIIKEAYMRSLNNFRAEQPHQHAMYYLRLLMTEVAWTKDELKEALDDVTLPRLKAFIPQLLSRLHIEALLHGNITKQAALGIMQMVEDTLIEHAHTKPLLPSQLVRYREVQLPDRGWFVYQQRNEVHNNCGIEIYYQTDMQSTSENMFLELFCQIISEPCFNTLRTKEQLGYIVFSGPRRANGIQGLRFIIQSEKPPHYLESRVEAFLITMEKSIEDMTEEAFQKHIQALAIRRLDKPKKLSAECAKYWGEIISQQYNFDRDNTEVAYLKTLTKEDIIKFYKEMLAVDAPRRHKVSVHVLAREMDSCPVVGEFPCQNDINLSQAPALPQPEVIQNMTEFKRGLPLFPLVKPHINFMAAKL
Numbers without * were called inactive; ! = repeats disagree. This is one part of a sample in which hits are shown more often than they occur.

SMILES	IDE exosite inh
COCC#Cc1ccc([C@H]2[C@H]3CN(S(=O)(=O)c4ccccc4C)CCCCN3[C@H]2CO)cc1	5.4
C[C@@H](O)C#Cc1ccc([C@@H]2[C@H]3CN(C(=O)c4ccc(F)cc4)CCCCN3[C@H]2CO)cc1	2.24
CN1c2ccc(Br)cc2[C@@H]2[C@@H](CCN2C(=O)c2ccc(F)cc2)[C@H]1CO	2.9
O=C(c1cccnc1)N1CCCCN2[C@H](CO)[C@H](c3ccc(C#Cc4cccnc4)cc3)[C@@H]2C1	-4.34*
COc1ccc(-c2ccc([C@@H]3[C@@H](CO)N4C(=O)CN(C(=O)C5CCCC5)C[C@H]34)cc2)cc1	0.568
C/C=C/c1ccc([C@@H]2[C@H]3CN(C(=O)Nc4ccc(OC)cc4)CCCCN3[C@H]2CO)cc1	-0.416
O=C(CN1CCOCC1)N1CCCCN2[C@H](CO)[C@@H](c3ccc(-c4ccccc4)cc3)[C@H]2C1	3.56
COc1ccc(C[C@@H]2CCc3cnnn3COC[C@H](CC(C)C)NC2=O)cc1	-0.865
CCC(=O)N1CCCCN2[C@H](CO)[C@@H](c3ccc(C#Cc4ccccc4)cc3)[C@H]2C1	-3.89*
c1ccc(-c2ccc(C3[C@H]4CNC[C@@H]3N4Cc3cccc(-c4ccncc4)c3)cc2)cc1 (some centres not stated)	2.9
CC(C)(O)C#Cc1ccc([C@@H]2[C@@H](CO)N3CCCCN(C(=O)c4cccnc4)C[C@H]23)cc1	3.5
O=C(C[C@H]1CC[C@@H]2[C@H](COC[C@H](O)CN2S(=O)(=O)c2cccc(F)c2)O1)NCc1ccncn1	2.09
CC(C)NC(=O)N1CCCCN2[C@H](C1)[C@@H](c1ccc(C#Cc3ccccc3)cc1)[C@@H]2CO	-3.67*
COc1ccccc1NC(=O)N1CC(=O)N2[C@H](CO)[C@@H](c3ccc(C#Cc4ccccc4)cc3)[C@H]2C1	-1.76
CC(=O)NC[C@H]1[C@H](c2ccc(-c3ccccc3)cc2)[C@@H](CO)N1C(=O)C1CC1	3.17
CCC(=O)N1CC(=O)N2[C@H](CO)[C@@H](c3ccc(-c4cccnc4)cc3)[C@@H]2C1	-1.45
Fc1ccccc1-c1ccc(C2[C@@H]3CN(Cc4ccccc4)C[C@H]2N3)cc1 (some centres not stated)	2.34
CC(C)NC(=O)N1CCCCN2[C@H](CO)[C@H](c3ccc(C#C[C@H](C)O)cc3)[C@@H]2C1	-0.262
O=C(Nc1ccc(F)cc1)N1CC(=O)N2[C@H](CO)[C@@H](c3ccc(-c4cccc(F)c4)cc3)[C@@H]2C1	-2.2
COc1cccc(CN2C[C@@H]3N[C@H](C2)C3c2ccc(-c3cccc(C#N)c3)cc2)c1 (some centres not stated)	0.368
C/C=C/c1ccc([C@H]2[C@@H](CO)N(C(=O)Cc3ccccn3)[C@H]2C#N)cc1	0.458
O=C(C1CCCC1)N1CC(=O)N2[C@H](CO)[C@@H](c3ccc(Br)cc3)[C@H]2C1	2.21
O=C(C[C@@H]1C[C@@H]2c3cc(NC(=O)Nc4ccccc4F)ccc3O[C@@H]2[C@H](CO)O1)NCc1ccccn1	-0.753
CC(=O)N(C[C@H]1N[C@H](CO)[C@@H]1c1ccc(-c2cccnc2)cc1)C1CCCC1	1.87
OC[C@H]1[C@H](c2ccc(-c3ccccc3)cc2)[C@H]2CN(Cc3ccccn3)CCCCN21	-1.8
SMILES	IDE exosite inh
CC(C)NC(=O)N1CCCCN2[C@H](CO)[C@H](c3ccc(C#Cc4ccccc4)cc3)[C@H]2C1	-5.02*
O=C(c1ccccc1F)N1CC(=O)N2[C@@H](CO)[C@@H](c3ccc(C#Cc4ccccc4)cc3)[C@@H]2C1	-1.24
CC[C@H]1C/C=C\C[C@@H](c2ccccc2)NC(=O)CCC(=O)N1	0.258
N#C[C@H]1[C@@H](c2ccccc2C2=CCCC2)[C@@H](CO)N1C(=O)CN1CCOCC1	2.49
O=C(C1CC1)N1CC(=O)N2[C@@H](CO)[C@H](c3ccc(C#CCc4ccccc4)cc3)[C@@H]2C1	-0.585
CN(C)CC(=O)N1[C@H](C#N)[C@@H](c2ccccc2-c2ccccc2F)[C@@H]1CO	-0.564
O=C(c1cccnc1)N1CCCCN2[C@@H](CO)[C@H](c3ccc(C#Cc4ccccn4)cc3)[C@@H]2C1	-7.72*
CCCNC(=O)N1[C@H](C#N)[C@@H](c2ccc(C3=CCCCC3)cc2)[C@@H]1CO	1.27
COc1ccccc1-c1ccc(C2[C@H]3CNC[C@@H]2N3S(=O)(=O)c2ccccc2C)cc1 (some centres not stated)	4.72
O=C(Cc1ccccc1)N1CC(=O)N2[C@H](CO)[C@@H](c3ccc(C#CCc4ccccc4)cc3)[C@H]2C1	2.11
CN(C)Cc1cn(CC[C@@H]2CC[C@H](NC(=O)Cc3cccnc3)[C@@H](CO)O2)nn1	-0.414
Cc1cccc(-c2ccc([C@@H]3[C@H]4CN(C(=O)Cc5ccccn5)CC(=O)N4[C@H]3CO)cc2)c1	-14.9*
Cc1cccc(-c2ccc([C@@H]3[C@@H](CO)N4C(=O)CN(C(=O)Cc5ccccn5)C[C@H]34)cc2)c1	-5.66*
Cc1ccccc1-c1ccc([C@H]2[C@@H](CO)N3CCCCN(C(=O)Nc4ccccc4)C[C@H]23)cc1	-8.78*
COc1ccc2c3c([nH]c2c1)[C@H](CO)NCC31CCN(C(=O)Cc2cccnc2)CC1	-0.417
COc1ccccc1NC(=O)N1CC(=O)N2[C@@H](CO)[C@@H](c3ccc(C#Cc4ccccc4)cc3)[C@@H]2C1	-0.755
CNC[C@H]1OCc2cnnn2CCCC(=O)N([C@H](C)CO)C[C@H]1C	-2.24
CC(C)NC(=O)N1CCCCN2[C@@H](CO)[C@H](c3ccc(C#C[C@@H](C)O)cc3)[C@@H]2C1	1.36
O=C(c1cccc(F)c1)N1CCCCN2[C@H](CO)[C@H](c3ccc(-c4cccnc4)cc3)[C@H]2C1	1.06
CO[C@H]1CN(C)C(=O)c2cc(NC(=O)c3ccc(F)cc3)ccc2OC[C@@H](C)N(C(=O)CC2CC2)C[C@@H]1C	0.596
CCCNC(=O)N1CC2(C1)[C@H](c1ccccc1)[C@@H](CO)N2CC1CCOCC1	1.14
COc1cccc(-c2ccc([C@H]3[C@H](C#N)N(C(=O)Cc4ccccc4)[C@H]3CO)cc2)c1	-3*
Cc1cccc(S(=O)(=O)N2[C@@H]3CNC[C@H]2C3c2ccc(-c3ccccc3C)cc2)c1 (some centres not stated)	-3.97*
COc1ccccc1NC(=O)N1CC(=O)N2[C@H](CO)[C@@H](c3ccc(-c4cccc(C)c4)cc3)[C@H]2C1	-0.507
O=S(=O)(c1cccc(F)c1)N1CC[C@@H]2[C@H](CO)Nc3ccc(C#Cc4ccccc4F)cc3[C@@H]21	1.52
C[C@@H]1CC=CC[C@@H](c2ccc3c(c2)OCO3)NC(=O)[C@@H](C)N(C)C(=O)c2ccccc2O1 (mixture of isomers)	-0.303
Cc1ccccc1-c1ccc([C@H]2[C@@H](CO)N3CCCCN(C(=O)CN4CCOCC4)C[C@@H]23)cc1	0.128
O=C(CN1CCOCC1)N1CCCCN2[C@H](C1)[C@H](c1ccc(C#Cc3ccccc3F)cc1)[C@@H]2CO	-6.05*
